Screen size: about 15,000 compounds; about 60 (0.4%) were called active. Cut-off read from the data, not from the text of the source: active = activation above about 2.2%; inactive = the rest. This excerpt belongs to a sample that is enriched for actives.
Assay: activates NOTCH signaling in reporter cells (AID 434982)
Conditions: NOTCH signaling luciferase reporter cells, luminescence; at 2.5 µM; stronger effect = higher value

activation, active:
CC(=O)Nc1cccc([N+](=O)[O-])c1 6.11%
COC(=O)c1c(C(=O)OC)c2n(c1C)CCS2 3.54%
CC(=O)Nc1ccc(F)cc1F 3.83%

activation, inactive:
Cc1ccc(S(=O)(=O)NNC(=O)CCc2nc(-c3ccc(Cl)cc3)no2)cc1 0.6%
c1ccc2c(-c3csc(-c4ccc5c(c4)OCCO5)n3)csc2c1 -0.45%
COc1cc(NC(=O)c2ncc(C(F)(F)F)cc2Cl)c(C(=O)O)cc1OC -0.4%
N#CC(C#N)=Cc1cccn1-c1ccc(C(F)(F)F)cc1 -0.29%
CCCCc1ccc(-n2c(-c3ccc(F)cc3)coc2=O)cc1 -0.29%
O=c1[nH]/c(=C/c2ccc(OC(F)(F)F)cc2)c(=O)[nH]/c1=C/c1ccc(OC(F)(F)F)cc1 -0.83%
COc1cc(CC/C(C)=N/O)ccc1O 0.52%
COCCOc1ccc(NC(=S)N2CCOCC2)cc1 0.32%
Cn1nccc1NC(=O)CC(CC(=O)O)c1ccccc1 (stereo not given) 0.57%
CC(=O)NC12CC3(C)CC(C)(CC(C)(C3)C1)C2 1.34%
COC(=O)c1sc(SC)c(-c2ccn[nH]2)c1C 0.4%
O=C(O)C#Cc1cccc2ccccc12 -0.45%
Cn1cnc([N+](=O)[O-])c1N1CCN(C(c2ccccc2)c2ccccc2)CC1 -0.25%
S=C1NCN(CCCn2ccnc2)CN1 0.16%
O=C(Nc1ccc(Cl)cc1)c1csc(COc2ccc3nonc3c2)n1 -0.05%
O=C(Nc1cccnc1Oc1ncnc2cc(Cl)ccc12)c1ccc(F)cc1 -5.46%
O=C(Nc1ccccc1)N1CCN(c2ncnc3sccc23)CC1 -0.57%
CC1(C)C2CC[C@](C)(C2)C1NC(=O)c1c(Cl)cccc1Cl (stereo not given in full) -0.41%
Cc1noc(C)c1S(=O)(=O)NCc1cc(F)cc2c1OCOC2 -0.53%
Oc1ccccc1C=NCCCN=Cc1ccccc1O -0.99%
COc1cccc(/C=C2\SC(=S)C(N)C2=O)c1OC (stereo not given) 0.34%
NC(=S)N/N=C\Cc1nnnn1-c1ccc(Cl)cc1 0.16%
CCOC(=O)CCC(=O)OC(C(=O)c1ccccc1)c1ccccc1 (stereo not given) -0.16%
CCOC(=O)C(=CNc1ccc2n[nH]nc2c1)C(=O)OCC -0.78%
NNC(=O)c1cc(OCC(F)(F)F)nc(OCC(F)(F)F)c1 -0.48%
O=C(/C(=N\N=C\c1ccc2c(c1)OCO2)c1ccccc1)c1ccccc1 -0.24%
CCOC(=O)/C(C#N)=C/NNc1c(C)csc1C(=O)OC 0.05%
O=C(O)c1ccccc1N/C=C/[N+](=O)[O-] -0.62%
CNC(=S)Nc1cscc1S(=O)(=O)c1ccc(Cl)cc1 -0.17%
O=C(NC(=O)C1CCN(c2ncccc2[N+](=O)[O-])CC1)Nc1ccc(Cl)cc1 0.44%
Fc1ccc(NC(=S)N2CCN=C2Nc2ccc(F)cc2)cc1 -1.11%
CSC(=CC(=O)c1cccs1)SC -0.45%
N#Cc1c(-c2ccccc2)c(-c2ccccc2)n[nH]c1=O -0.27%
COC(=O)C1=C(NNc2ncc(Cl)cc2C(F)(F)F)CSC1 -0.05%
CC(=O)Nc1ccc(S(=O)(=O)NNc2c(Cl)cncc2Cl)cc1Cl -0.55%
CS(=O)(=O)c1csc(C(=O)NCc2cccnc2)c1Cl -0.31%
Cc1cc(-c2nc(C(=O)NN3CCCCC3)cs2)no1 -0.7%
Cn1/c(=N\N=C2CCCCC2)sc2ccccc21 0.03%
COc1cc(C=C(C#N)C#N)cc(OC(C)=O)c1OC(C)=O -0.27%
COc1ccc(CCNC(=O)c2ccccc2-c2ccccc2C(=O)O)cc1OC -0.75%
Cc1ccc(OC(=O)c2cccc([N+](=O)[O-])c2)c(Br)c1 0.36%
COc1ccc(C(=O)NNC(=O)c2c(OC)cc(C(F)(F)F)cc2C(F)(F)F)cc1 0.11%
O=C(O)CC1(CC(=O)Nc2ccccc2-n2cccn2)CCCCC1 -0.3%
N#C/C(=C\c1cccn1S(=O)(=O)c1ccccc1)C(=O)c1ccccc1 0.09%
N/C(Cc1cccs1)=N\OC(=O)c1ccccc1 -0.76%
Cc1nnsc1C(=O)NN(C)c1ccc([N+](=O)[O-])cn1 -0.31%
Cc1nc(-c2ncc(-c3ccccc3)o2)c(C(F)(F)F)o1 -4.8%
CCSC(=O)NCc1ccccc1 -0.05%
N#CC1(C#N)C(c2ccc(Cl)c(Cl)c2)C1(C#N)C#N -0.6%
CC(C)(C)c1cc(C(=O)/C=C2/NC(=O)CS2)no1 0.5%
Cc1ccc(Oc2c(C)[nH]c(=S)[nH]c2=O)cc1 -0.61%
O=S(=O)(Oc1ncccc1C(F)(F)F)c1cccc(F)c1 -0.36%
N/C(=N\OC(=O)CCn1cccc(C(F)(F)F)c1=O)c1ccc(OC(F)(F)F)cc1 -0.58%
CCOC(=O)CCSc1cc(-n2cccc2)c(Cl)cc1[N+](=O)[O-] -0.25%
CCOC(=O)CC(=O)CSc1nnc(N)s1 0%
CCOC(=O)COc1cccc2c(C)cc(=O)oc12 -0.24%
COc1ccc(NC(=S)Nc2ccc(F)cc2F)c([N+](=O)[O-])c1 -0.83%
CN(NS(=O)(=O)c1ccc(C(F)(F)F)cc1)c1cnn(C)c(=O)c1Cl -0.2%
COc1ccc2cc(/C(C)=N/OC(=O)Nc3ccccc3)ccc2c1 0.13%
O=C(O)CC(CC(=O)Nc1cc(C(F)(F)F)ccc1N1CCOCC1)c1ccccc1 (stereo not given) -0.05%
Cc1ccc(/C=c2\sc3nc4ccccc4n3c2=O)o1 -0.36%
Cc1ccc(SCC(=O)Nc2ccc(F)cc2F)cc1 0.31%
